According to PubChem BioAssay AID602358 (National Center for Advancing Translational Sciences (NCATS), 2012):
Results filed as inconclusive are left out. Unmarked numbers belong to inactive results. Activity calls are given as the source filed them. Calls follow the shape of the dose curve; as a rule, active = well fitted inhibition curve with a large enough effect; inconclusive = small, poorly fitted or top-dose-only effect; inactive = flat fitted curve, though single readings scatter.

The compounds below were run against Luciferin 4-monooxygenase (Photinus pyralis) (UniProt P08659) (assay: FLuc inhibitory activity for the follow-up compounds in a biochemical assay with Km concentrations of substrate and 500microM CoASH). Settings: purified FLuc, Km substrates + 500 uM CoASH, luminescence; series mostly up to 57.5 µM; activity change, negative = inhibition: at the top concentration.
From the text: NCGC Assay Overview: Firefly (Photinus pyralis) luciferase is one of the most commonly used transcriptional reporters. It is considered one of the more dynamically responsive reporters - that is, responsive to changes in reporter transcription - as it requires no post-translational modifications and is enzymatically active directly after protein synthesis (Wood, 1998). With no endogenous expression in mammalian cells and without the requirement of external excitation, it offers very little background signal, thus generally providing excellent signal to background for most assays. Previous profiling work to determine the prevalence of compounds that affect FLuc enzymatic activity (PubChem AID 411) identified that ~3% of the MLSMR library (then at ~72K) inhibited FLuc. […] Of the compounds identified in this profile that inhibited FLuc, 151 compounds were selected for further analysis, in an effort to better understand their mode of inhibiting FLuc. The assay described here was to determine the activity of the compounds in an FLuc assay that contained KM concentrations of substrates and 500uM CoASH.
NCGC Assay Protocol Summary: Reagents: 50mM Tris acetate, pH 7.5; 10mM Mg acetate; 10uM D-luciferin (Sigma #L9504); 10uM ATP; 0.01% Tween-20; 0.05% BSA; 10nM P. pyralis luciferase (Sigma #L9506); 500 uM CoASH Control compounds used were two known firefly luciferase inhibitors (3-(5-(3-chlorophenyl)-1,2,4-oxadiazol-3-yl)benzoic acid and 5-(2-fluorophenyl)-3-phenyl-1,2,4-oxadiazole), and DMSO. Three microliters containing firefly luciferase substrates in buffer (final concentrations: 50mM Tris acetate, pH 7.5, 10mM Mg acetate, 0.01% Tween-20, 0.05% BSA, 10uM D-luciferin, 10uM ATP, and 500 uM CoASH) are dispensed into each well of a Greiner white, solid-bottom 1536-well format plate using a flying reagent dispenser (FRD). These assay plates were then treated with 23nL of compound or DMSO using a Kalypsys pin tool, which allows for delivery of a 12-point intraplate titration of each compound to the assay plate (quantitative HTS), with a final compound concentrations ranging from approximately ~60uM to 0.3nM. One microliter of firefly luciferase in 500mM Tris-acetate buffer was then delivered by FRD to each well for a final enzyme concentration of 10nM. Luciferase activity was then measured using a ViewLux CCD imager (PerkinElmer), with an average exposure time of 2-30 seconds (2X binning, medium/high gain).

Sequence of Luciferin 4-monooxygenase (Photinus pyralis) (P08659 whole entry, looked up): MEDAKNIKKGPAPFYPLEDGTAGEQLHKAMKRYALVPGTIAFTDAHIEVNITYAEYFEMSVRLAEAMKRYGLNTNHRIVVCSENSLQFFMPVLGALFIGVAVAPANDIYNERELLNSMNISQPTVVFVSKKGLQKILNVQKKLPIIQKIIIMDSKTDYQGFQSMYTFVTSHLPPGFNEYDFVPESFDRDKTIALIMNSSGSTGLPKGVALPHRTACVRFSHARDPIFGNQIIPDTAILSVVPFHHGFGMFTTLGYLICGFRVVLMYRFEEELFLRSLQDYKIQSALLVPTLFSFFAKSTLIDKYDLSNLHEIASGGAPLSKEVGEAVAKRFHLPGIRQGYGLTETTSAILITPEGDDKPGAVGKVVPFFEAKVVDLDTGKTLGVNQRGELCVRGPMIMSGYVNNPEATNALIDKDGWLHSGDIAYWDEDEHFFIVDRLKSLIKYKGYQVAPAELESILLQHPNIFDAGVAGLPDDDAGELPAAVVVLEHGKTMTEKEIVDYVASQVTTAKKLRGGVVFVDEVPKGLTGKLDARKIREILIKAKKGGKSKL

SMILES | Potency | activity change, negative = inhibition [%]
CC(C)CC(=O)Nc1cccc(C(=O)Nc2ccccc2C(=O)O)c1 | 13 µM (active) | 
CC(C)Oc1ccc(C(=O)Nc2ccc(-c3nc4ccccc4s3)cc2)cc1 |  | -11.1
c1ccc2sc(-c3ccc4c(c3)OCO4)nc2c1 | 0.103 µM (active) | 
O=C(O)c1cccc(NC(=O)c2cccc(S(=O)(=O)Nc3cccc(F)c3)c2)c1 |  | -7.88
O=C(Nc1ccccc1C(=O)O)c1cccc(S(=O)(=O)N2CCCC2)c1 | 18.3 µM (active) | 
Nc1ccc(C(=O)Nc2ccccc2C(=O)O)cc1 | 3.26 µM (active) | 
Nc1ccc(-c2nc3ccc(C(=O)O)cc3s2)cc1 | 0.146 µM (active) | 
COc1ccc2nc(NC(=O)c3ccc(NS(=O)(=O)c4cccs4)cc3)sc2c1 | 2.59 µM (active) | 
Nc1ccc(-c2nc3ccc(N)cc3s2)cc1 | 0.116 µM (active) | 
Nc1cccc(-c2nc3ccc(N)cc3s2)c1 | 0.146 µM (active) | 
COc1ccc(C(=O)Nc2ccccc2C(=O)N/N=C/c2ccc(O)c(OC)c2)cc1 | 0.0037 µM (active) | 
COc1ccccc1C(=O)Nc1ccc(C(=O)O)cc1 |  | -27.9
O=C(COC(=O)c1ccccc1[N+](=O)[O-])c1ccc2c(c1)OCO2 | 0.0023 µM (active) | 
Nc1ccc2nc(-c3ccc(O)cc3)sc2c1 | 0.146 µM (active) | 
CCOc1ccc2nc(NC(=O)Cc3cccs3)sc2c1 | 5.8 µM (active) | 
COc1ccc(-c2nc3ccccc3s2)cc1NC(=O)c1ccc(F)cc1 |  | -19.4
CCOc1ccc2nc(NC(=O)c3ccccn3)sc2c1 | 0.163 µM (active) | 
O=C(O)c1cccc(NC(=O)c2ccc(COc3ccc(Cl)cc3)cc2)c1 | 18.3 µM (active) | 
COc1ccc2nc(NC(=O)CCc3nc(-c4ccccc4F)no3)sc2c1 |  | -17.4
COc1ccc2nc(NC(=O)CCc3ccc(OC)c(OC)c3)sc2c1 |  | -17.3

SMILES | Potency | activity change, negative = inhibition [%]
CC(=O)Oc1ccc(C(=O)Nc2ccccc2C(=O)Nc2cccc(C(=O)O)c2)cc1 | 2.59 µM (active) | 
Nc1ccc(-c2nc3cc(N)ccc3s2)cc1 | 0.259 µM (active) | 
O=C(Nc1ccccc1C(=O)O)c1ccccc1 | 23.1 µM (active) | 
COc1ccc2nc(NC(=O)c3cccc(S(=O)(=O)N4CCOCC4)c3)sc2c1 | 14.6 µM (active) | 
Cc1ccc(C(=O)Nc2cccc(C(=O)O)c2)cc1 | 3.66 µM (active) | 
COc1ccccc1C(=O)Nc1ccc(C(=O)Nc2ccccc2C(=O)O)cc1 | 20.6 µM (active) | 
O=C(Nc1ccccc1C(=O)O)c1ccc(NC(=O)C2CC2)cc1 | 0.73 µM (active) | 
COc1ccc2nc(NC(=O)c3cnccn3)sc2c1 | 0.919 µM (active) | 
O=C(Nc1ccccc1C(=O)O)c1cccc(NC(=O)c2ccc(Br)o2)c1 | 10.3 µM (active) | 
CCOc1ccc2nc(NC(=O)c3cccnc3)sc2c1 | 1.3 µM (active) | 
Cc1ccc2nc(-c3ccc(NC(=O)CN4CCN(C(=O)c5ccco5)CC4)cc3)sc2c1 | 3.66 µM (active) | 
Cc1c(NC(=O)c2cc(-n3cnnc3)ccc2Cl)cccc1-c1nc2ccccc2s1 | 0.231 µM (active) | 
CC(=O)Nc1cccc(-c2nc3ccccc3s2)c1C | 13 µM (active) | 
Oc1ccc(-c2nc3ccccc3s2)c(O)c1 | 1.83 µM (active) | 
CC(C)(C)C(=O)Nc1ccc(-c2nc3ccccc3s2)cc1 | 0.0103 µM (active) | 
O=C(Nc1ccccc1C(=O)O)c1cc(S(=O)(=O)NCc2ccccc2)ccc1Cl |  | -9.7
Cc1ccc(C(=O)Nc2cccc(C(=O)O)c2)cc1S(=O)(=O)N1CCCCC1 | 3.66 µM (active) | 
O=C(Nc1ccccc1C(=O)O)c1ccc(Cl)c(S(=O)(=O)N2CCOCC2)c1 | 5.8 µM (active) | 
O=C(Nc1ccc(-c2nc3ccccc3s2)cc1)C1=COCCO1 | 0.0259 µM (active) | 
Cc1c(NS(C)(=O)=O)cccc1-c1nc2ccccc2s1 | 3.66 µM (active) | 
